# Source: PubChem (National Center for Advancing Translational Sciences (NCATS))
# This excerpt belongs to a sample that is enriched for hits.
# Giardia FBPA inh: inhibitors of Giardia lamblia fructose-1,6-bisphosphate aldolase; A8B2U2; purified Giardia FBPA; Potency, µM (highest dose often 59.6 µM), without a hit: at the top dose activity, negative = inhibition, most hits filed as inhibitors; 290,000 tested, 0.71% active; note: potency is the fitted concentration of half-maximal effect; % is set by controls: 0 for no effect and ±100 for the full control effect; nearly all actives have a fitted effect of over 55% in size
#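 Giardia FBPA (40 nM reagent) was preincubated 10 min at RT with compound (up to 57.5 uM final), then substrate plus GAPDH/TPI/NAD/arsenate coupling system with diaphorase/resazurin was added; resorufin fluorescence (525/598 nm) was read after 20 min.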
# Shiga inhibitor: blocks Shiga toxin action in Vero cells; inhibition, % at 38.7 µM; 290,000 tested, 9.2% active; Vero cells, Shiga toxin protein synthesis inhibition reporter; AID 2315; in the data active = inhibition mostly above about 28%, no sharp cut-off; inactive = mostly below about 43%; note: 0% is about no effect
# Sm TGR block: inhibitors of Schistosoma mansoni thioredoxin glutathione reductase; Q962Y6; purified TGR, DTNB reduction, TNB absorbance 405 nm; Potency, µM (top dose mostly 114 µM), inactives show at the top dose activity change, negative = inhibition, actives largely listed as inhibitors; 360,000 tested, 3% active; AID 485364; note: potency is the fitted concentration of half-maximal effect; % is set by controls: 0 for no effect and ±100 for the full control effect; nearly all actives have a fitted effect of over 60% in size
#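 First, TGR (20 nM dispensed) and NADPH were mixed with compound. Second, a 15 min room-temperature incubation followed. Third, further NADPH and then DTNB were added to start the reaction. Finally, TNB absorbance was monitored kinetically.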
# LmPK inhibitor: blocks Leishmania mexicana pyruvate kinase activity; Q27686; purified LmPK, Kinase-Glo ATP luminescence, 1 h; Potency, µM (doses to about 57.5 µM), for the others: top-dose activity change, negative = inhibition, actives largely listed as inhibitors; 290,000 tested, 0.37% active; note: potency is the fitted concentration of half-maximal effect; % is set by controls: 0 for no effect and ±100 for the full control effect
# Target sequence (Q27686 whole entry, looked up): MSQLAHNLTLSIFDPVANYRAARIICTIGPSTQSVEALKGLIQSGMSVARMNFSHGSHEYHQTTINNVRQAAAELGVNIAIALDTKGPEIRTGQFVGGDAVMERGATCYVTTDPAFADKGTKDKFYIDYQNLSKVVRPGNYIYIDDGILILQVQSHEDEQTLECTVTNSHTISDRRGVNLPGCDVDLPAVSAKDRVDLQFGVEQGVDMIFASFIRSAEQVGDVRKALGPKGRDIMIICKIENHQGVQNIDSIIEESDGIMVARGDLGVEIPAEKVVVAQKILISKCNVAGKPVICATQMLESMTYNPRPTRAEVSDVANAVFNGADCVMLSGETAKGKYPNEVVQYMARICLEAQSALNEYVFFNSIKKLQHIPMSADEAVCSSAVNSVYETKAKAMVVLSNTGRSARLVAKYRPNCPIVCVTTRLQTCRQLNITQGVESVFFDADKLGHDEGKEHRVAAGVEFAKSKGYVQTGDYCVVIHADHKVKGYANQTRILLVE
#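 qHTS format; LmPK 0.1 nM; substrates PEP 0.5 mM and ADP 0.1 mM. One-hour room-temperature incubation, then coupled luciferase luminescence; 0.5 nM enzyme wells mark activation.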
# TbPYK inhibitor: blocks Trypanosoma brucei pyruvate kinase. TbPYK enzyme, Kinase-Glo Plus ATP luminescence, 45 min. Potency, µM (series often up to 76.8 µM), for inactives: top-dose activity, negative = inhibition, actives largely listed as inhibitors. Q57TT1. AID 624173. 410,000 tested, 0.12% active; note: potency is the fitted concentration of half-maximal effect; % is set by controls: 0 for no effect and ±100 for the full control effect; nearly all actives have a fitted effect of over 50% in size
#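 Luminescence from Kinase-Glo Plus, added after a 45-minute room-temperature reaction, served as the end-point read-out. The enzyme and substrate were preincubated with compound before ADP (130 uM final) initiated turnover. Concentration-effect curves came from normalized qHTS data.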
# Cycloheximide cs: counter-screen hit for Shiga toxin inhibitors, cycloheximide; cell reporter, cycloheximide protein synthesis inhibition counterscreen; max response, %; 300,000 tested, 12% active; AID 2314; in the data active = max response mostly above about 13%, no sharp cut-off; inactive = mostly below about 14%; note: read at 38.3 µM for the half of the compounds with a filed dose; 0% is about no effect
# The depositor's hits bear a star; i = inactive; ? = inconclusive; nt = no result given; + = active, no number; [ ] = dose if it differs, or a comment. Unless noted, calls come from the whole dose curve; as a rule, active = well fitted curve in the direction sought with a large enough effect; inconclusive = small, poorly fitted or top-dose-only effect, or another doubt; inactive = no such curve, though single readings can be large; an effect the other way counts as inactive or inconclusive.
SMILES,Giardia FBPA inh,Shiga inhibitor,Sm TGR block,LmPK inhibitor,TbPYK inhibitor,Cycloheximide cs
Cc1cc(C)cc(NC(=O)N2CCC3(CC2)Oc2ccccc2C(=O)N3Cc2ccccc2F)c1,nt,nt,-1%,nt,-2%,nt
COc1ccccc1C1=Nn2c(nnc2-c2ccccc2O)SC1,-4%,-1,nt,nt,nt,6
Cc1csc(NC(=O)c2cccn2C)n1,nt,102*,1%,18µM*,-24%,62*
Cc1ccc(-c2c3c(nc4sc(C(N)=O)c(N)c24)CCC3)cc1,0%,95,-8%,0%,-3%,29*
O=C(COC(=O)/C=C/c1cccc(F)c1)Nc1ncccn1,-2%,-4,2%,0%,-1%,-2
COc1ccc(CC(=O)Nc2nc(-c3cccc([N+](=O)[O-])c3)cs2)cc1,4%,9,-13%,-1%,-3%,-3
Cc1cc(SCC(=O)Nc2ccc(C(F)(F)F)cc2)nc(=O)[nH]1,nt,nt,-5%,nt,4%,nt
Cc1ccc(C(=O)Nc2nnc(C)s2)cc1,-16%,64*,-2%,-4%,-1%,27*
Cc1ccnc2nc(C(=O)Nc3nnc(CC(C)C)s3)nn12,-23%,25,-1%,1%,-6%,9
O=C(NC(=S)Nc1ccccc1)c1cccs1,?,81*,7.9µM*,-1%,1%,60*
O=C1C(Cl)=C(N2CCCCC2)C(=O)N1Cc1ccccc1,-2%,13,4%,5%,-2%,4
CCCN1CCN(CC2=C(C(=O)OCC)C(c3cccc(OC)c3OC)NC(=O)N2)CC1 (stereo not drawn),nt,nt,89µM*,nt,-1%,nt
N=C1C(c2nc3ccccc3[nH]2)=C(O)CN1c1ccccc1,13%,19,-2%,4%,-5%,10
Clc1ccc(-n2nnc(-c3cccnc3Cl)n2)cn1,4%,50*,?,-2%,-1%,35*
CCN(CC)S(=O)(=O)c1ccc(OC)c(NC(=O)c2ccc(-n3cncn3)c([N+](=O)[O-])c2)c1,nt,nt,2%,nt,-6%,nt
Cc1cccc(Nc2nc(-c3ccccn3)cs2)n1,-5%,63*,-5%,-13%,2%,37*
O=C(c1ccncc1)c1ccc(NS(=O)(=O)c2ccc(Br)s2)cc1,12%,12,0%,1%,-5%,-1
Cc1cc(C)n(CCC(=O)Nc2ccc3c(c2)OCCO3)n1,0%,45*,-2%,-3%,1%,15*
CN1CCN(C2=C(Cl)C(=O)N(CCc3ccccc3)C2=O)CC1,-1%,40*,?,5%,-1%,48*
Cc1ccc(C)c(NC(=S)c2nc3ccccc3s2)c1,16%,42*,-3%,-3%,-14%,26*
COc1ccc(OC)c(-c2cc(C(=O)Nc3ccc(C)c(C)c3)no2)c1,nt,nt,1%,nt,-5%,nt
NC(=O)c1cccnc1Nc1cccc([N+](=O)[O-])c1,-5%,84*,4%,-2%,-4%,48*
Nc1ccc(-c2nnc(-c3ccc(N)cc3)o2)cc1,3%,73*,0%,-1%,-5%,48*
COC(=O)c1ccc(C(NC(=O)OCc2ccccc2)/C(C)=C/[C@@H](C)C(=O)NCCN2CCOCC2)cc1 (stereo partly drawn),8%,nt,nt,nt,nt,nt
CN(C)CCNc1oc(COc2cccc(Cl)c2)nc1C#N,-5%,7,35µM*,1%,5%,-2
SMILES,Giardia FBPA inh,Shiga inhibitor,Sm TGR block,LmPK inhibitor,TbPYK inhibitor,Cycloheximide cs
O=C(CCCOc1ccccc1)Nc1ccc(Cl)cn1,3%,64*,8%,3%,-16%,30*
CCOc1ccc(-c2nnc(SCC(=O)NCc3ccc(Cl)cc3)o2)cc1,nt,nt,14µM*,nt,-4%,nt
COc1ccccc1S(=O)(=O)Cc1ccc(C(=O)N2CCN(c3ccccn3)CC2)o1,2%,10,28µM*,4%,-4%,0
CCN(CCn1cccn1)C(=O)CCc1nnc(C2(c3ccc(Cl)cc3)CCC2)o1,1%,92*,2%,2%,-13%,41*
NCCCCC(NC(=O)C1CCCN1C(=O)C1CSSCC(N)C(=O)NC(Cc2ccccc2)C(=O)NC(Cc2ccccc2)C(=O)NC(CCC(N)=O)C(=O)NC(CC(N)=O)C(=O)N1)C(=O)NCC(N)=O (stereo not drawn),nt,nt,nt,nt,5%,nt
COc1cc(NC(=O)CC(c2ccc(C)cc2)N2Cc3ccccc3C2=O)cc(OC)c1 (stereo not drawn),nt,nt,4%,nt,0%,nt
CC1CN(C(=O)c2cc([N+](=O)[O-])cc([N+](=O)[O-])c2)CC(C)O1 (stereo not drawn),-2%,104*,4%,1%,0%,42*
CC(C)(C)c1ccc(NC(=O)COC(=O)C2=COCCO2)cc1,-14%,91,-32%,3%,3%,21*
COCCCNc1nc2c(-c3ccccc3)nnn2c2ccccc12,nt,nt,6%,nt,6%,nt
CNS(=O)(=O)c1ccc2c3c(cccc13)C(=O)N2,1%,-6,-17%,0%,-1%,-3
CCc1ccc(-c2csc(NC(=O)COC(=O)CCc3nc4ccccc4s3)n2)cc1,8%,53*,-2%,3%,nt,48*
Fc1cccc(CNc2ncnc3ccc(-c4ccccc4Cl)cc23)c1,nt,nt,3%,nt,nt,nt
Cc1csc2nc(-c3cccc(NC(=O)c4cccc(F)c4)c3)cn12,nt,nt,0%,nt,0%,nt
CCOC(=O)N1CCN(C(=O)CS(=O)Cc2nc(-c3ccc(OC)c(OC)c3)oc2C)CC1 (stereo not drawn),nt,-3,45µM*,-2%,0%,-2
CCOc1ccccc1NC(=O)CSC1=Nc2ccccc2C2=NC(CC(=O)NC3CCCCC3)C(=O)N12 (stereo not drawn),nt,nt,1%,nt,-8%,nt
Cc1ccc2cc(NC(=O)c3ccccc3)ccc2n1,-11%,67*,-3%,-18%,-4%,47*
O=[N+]([O-])c1cccnc1Oc1ccc(OCc2ccccc2)cc1,4%,61*,31%,-2%,-3%,63*
COc1cc(N)c(Cl)cc1C(=O)OCC(=O)N1CCCCCC1,nt,nt,22%,nt,1%,nt
Cn1nnnc1SCC(=O)c1ccc2c(c1)OCCO2,7%,97*,6%,-1%,-5%,38*
COc1ccc(C(=O)c2oc3ccc(OC)cc3c2N)cc1,-7%,70*,-8%,1%,3%,29*
CN(CC(=O)Nc1ccc(F)cc1F)S(=O)(=O)c1ccc(C(=O)N2CCOCC2)s1,nt,nt,3%,nt,-6%,nt
CCN=C1S/C(=C/c2ccc(-c3ccc(F)cc3)o2)C(=O)N1CC,0%,21,45µM*,-7%,2%,7
Cc1ccc(S(=O)(=O)N2CCSC2c2ccco2)cc1 (stereo not drawn),?,-7,45µM*,3%,-9%,-1
